Each structure is given as a SMILES string. Among all 2,200 compounds or so, about 1,500 (68%) were called active. So high a share suggests a set chosen from earlier hits. A selection follows. Unmarked numbers belong to inactive results. Cut-off read from the data, not from the text of the source: active = inhibition above about 23%; inactive = the rest.

This assay deals with Perilipin-5 (Homo sapiens) + 1-acylglycerol-3-phosphate O-acyltransferase ABHD5 (Homo sapiens) (UniProt Q00G26+Q8WTS1). Kind of assay: blockers of ABHD5 binding to perilipin-5 – biochemical, luminescence, confirmation (AID 651612).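 Note: 0% = DMSO vehicle wells.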 The note with it: biochemical ABHD5-PLIN5 interaction, at 4 µM, stronger effect = higher value.
Chain of Perilipin-5 (Homo sapiens) + 1-acylglycerol-3-phosphate O-acyltransferase ABHD5 (Homo sapiens) (Q00G26 whole entry, looked up): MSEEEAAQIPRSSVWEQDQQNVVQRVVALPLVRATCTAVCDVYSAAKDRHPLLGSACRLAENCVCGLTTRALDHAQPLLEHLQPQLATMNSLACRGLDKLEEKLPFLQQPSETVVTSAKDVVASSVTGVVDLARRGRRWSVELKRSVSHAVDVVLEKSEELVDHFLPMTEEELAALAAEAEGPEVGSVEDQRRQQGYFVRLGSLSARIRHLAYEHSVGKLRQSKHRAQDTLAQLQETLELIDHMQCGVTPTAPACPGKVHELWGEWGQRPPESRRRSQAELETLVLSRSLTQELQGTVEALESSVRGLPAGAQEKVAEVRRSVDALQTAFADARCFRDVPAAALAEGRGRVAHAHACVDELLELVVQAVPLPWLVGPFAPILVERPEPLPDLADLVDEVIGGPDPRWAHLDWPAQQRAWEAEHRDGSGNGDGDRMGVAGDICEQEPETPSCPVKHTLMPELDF
Chain of Perilipin-5 (Homo sapiens) + 1-acylglycerol-3-phosphate O-acyltransferase ABHD5 (Homo sapiens) (Q8WTS1 whole entry, looked up): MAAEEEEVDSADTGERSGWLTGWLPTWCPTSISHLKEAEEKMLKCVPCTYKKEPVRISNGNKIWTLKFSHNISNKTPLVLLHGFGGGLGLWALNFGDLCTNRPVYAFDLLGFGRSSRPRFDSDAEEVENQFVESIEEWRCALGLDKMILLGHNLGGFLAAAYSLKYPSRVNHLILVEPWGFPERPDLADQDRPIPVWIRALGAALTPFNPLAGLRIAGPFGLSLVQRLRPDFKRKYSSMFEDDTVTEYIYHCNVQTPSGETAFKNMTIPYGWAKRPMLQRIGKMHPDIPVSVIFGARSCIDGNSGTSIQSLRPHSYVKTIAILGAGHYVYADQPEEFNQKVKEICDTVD
Usually inhibition stands for the change of the read-out against control, counted positive when it falls. Regarding `CN(C)CC1Oc2ccccc2OC1(O)c1ccccc1` (stereo not given), the inhibition was 77.6% (active).

Regarding `Cc1cccc(N2C(=O)NC(=O)/C(=C\c3cnn(-c4ccccc4)c3)C2=O)c1`, the inhibition was 66.4% (active).

In the case of `COc1ccc(CN2C(=O)NC(=O)/C(=C\c3ccc(OC)c(OC)c3OC)C2=O)cc1`, the inhibition was 36.5% (active).

As to `CCc1nnc(NS(=O)(=O)c2ccc(N=Cc3c(O)n(-c4ccccc4)c(=O)[nH]c3=O)cc2)s1`, the inhibition is 7.03%.

In the case of `CCOC(=O)[C@]12Cc3ccccc3[C@H]1N(C1CCCCC1)C(=O)c1cc(OC)ccc12`, the inhibition was 23.3% (active).

Values taken from PubChem BioAssay AID651612 (The Scripps Research Institute Molecular Screening Center, 2012).
